This passage reports growth results from PubChem BioAssay (NCI).

About 83,000 compounds went through this panel and 20% of them were active in at least one assay; those are over-represented in the sample as a whole.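 Single-dose data. Exposure time 48 hours. Values below 10 considered active.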 Active and inactive are the calls of the source.

The test relates to EKVX NSCLC. Put plainly: NCI-60 one-dose screen, 48 h (100 = growth as untreated, 0 = no growth, -100 = all killed). As to conditions: 10 µM unless noted.
Regarding `COc1cc2c(cc1OCCCN1CCN(CCCn3c4ccccc4c4ccccc43)CC1)N=C[C@@H]1CCCN1C2=O`, the growth was -86.8% (active).
`O=C(Nc1ccncc1)C(=O)c1cn(S(=O)(=O)c2ccc(Oc3ccccc3)cc2)c2ccccc12`: the growth was 42.3% (inactive).
The figure for `COc1ccc(-c2ccc(C)n2-c2ccc(-c3nc4cc(Cl)ccc4s3)cc2)cc1` is 90.3% (inactive); for `O=C(NCc1cn(Cc2cccc(Oc3ccccc3)c2)nn1)c1cccnc1Nc1ccc(F)cc1` it is 61.8% (inactive); for `Cc1ccc(-c2cc3nc(C(Cl)Cl)nc(-c4ccccc4C)n3n2)cc1` it is 71.1% (inactive).
Consider `COc1ccc(S(=O)(=O)n2cc(C(=O)C(=O)Nc3ccncc3)c3ccccc32)cc1F`, for which the growth was 39.5% (inactive).
The figure for `CCOC(=O)C1=C(C)NC(C)=C(C(=O)OCC)C1(C)C` is 108% (inactive).
Regarding `O=c1[nH]c(Nc2ccc(S(=O)(=O)O)cc2)nc2nc(Nc3ccc(NC(=S)Nc4ccccc4)cc3)nc(-c3ccc(O)cc3O)c12`, the growth is 110% (inactive).
